From PubChem BioAssay
This is a sample that favours compounds with a hit; in the whole collection about 12% have one here.
INS promoter inh = TRM-6 insulin promoter activity inhibition | inhibition, % at 2 µM | AID 1273 | TRM-6 cells (human fetal islet line), insulin promoter-eGFP reporter, imaging; reporter expression induced with tamoxifen | hit rate 0.9% among 130,000;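 active means inhibition above the mean plus 3 SD, with well images judged a real hit on visual review, cut at about 60% in these data, passing the limit was not always enough; inconclusive means inhibition over the cutoff but images rejected on review; inactive means inhibition not above the cutoff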
ROMK primary = human ROMK K+ channel modulation, primary screen. B-score at 10 µM. Tet-inducible ROMK, thallium flux fluorescence; actives lie on both sides. hit rate 2% among 130,000;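 active means signal ratio slope over the read window, or its plate-corrected B-score, at least 3 SD from the plate mean, either direction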;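 further: B-score of the F/F0 ratio slope over 7 to 12 s after thallium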
Insulin prom up = MIN6 insulin promoter up-regulation; MIN6 insulin promoter-GFP reporter, high-content imaging; active compounds read high; z-score at 5 µM; hit rate 0.3% among 190,000;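 active means z-score above 3 at 5 µM with at least 500 cells counted in the well; inconclusive means wells under 500 cells, flagged as cytotoxic or low count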
Cl transport mod = KCC2 (human) Cl- transport modulation | KCC2 cells, thallium flux FluoZin-2 fluorescence | B-score of Tl+ flux slope (higher = more flux/activation; lower = inhibition) at 10 µM | hit rate 2.2% among 190,000;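 active means thallium flux slope and its plate-corrected score both differing from the plate sample mean at a set confidence after two filtering rounds, in either direction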;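 further: slope of fluorescence scaled to starting intensity during 10 to 20 s after thallium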
Target sequence (Q9H2X9 whole entry, looked up): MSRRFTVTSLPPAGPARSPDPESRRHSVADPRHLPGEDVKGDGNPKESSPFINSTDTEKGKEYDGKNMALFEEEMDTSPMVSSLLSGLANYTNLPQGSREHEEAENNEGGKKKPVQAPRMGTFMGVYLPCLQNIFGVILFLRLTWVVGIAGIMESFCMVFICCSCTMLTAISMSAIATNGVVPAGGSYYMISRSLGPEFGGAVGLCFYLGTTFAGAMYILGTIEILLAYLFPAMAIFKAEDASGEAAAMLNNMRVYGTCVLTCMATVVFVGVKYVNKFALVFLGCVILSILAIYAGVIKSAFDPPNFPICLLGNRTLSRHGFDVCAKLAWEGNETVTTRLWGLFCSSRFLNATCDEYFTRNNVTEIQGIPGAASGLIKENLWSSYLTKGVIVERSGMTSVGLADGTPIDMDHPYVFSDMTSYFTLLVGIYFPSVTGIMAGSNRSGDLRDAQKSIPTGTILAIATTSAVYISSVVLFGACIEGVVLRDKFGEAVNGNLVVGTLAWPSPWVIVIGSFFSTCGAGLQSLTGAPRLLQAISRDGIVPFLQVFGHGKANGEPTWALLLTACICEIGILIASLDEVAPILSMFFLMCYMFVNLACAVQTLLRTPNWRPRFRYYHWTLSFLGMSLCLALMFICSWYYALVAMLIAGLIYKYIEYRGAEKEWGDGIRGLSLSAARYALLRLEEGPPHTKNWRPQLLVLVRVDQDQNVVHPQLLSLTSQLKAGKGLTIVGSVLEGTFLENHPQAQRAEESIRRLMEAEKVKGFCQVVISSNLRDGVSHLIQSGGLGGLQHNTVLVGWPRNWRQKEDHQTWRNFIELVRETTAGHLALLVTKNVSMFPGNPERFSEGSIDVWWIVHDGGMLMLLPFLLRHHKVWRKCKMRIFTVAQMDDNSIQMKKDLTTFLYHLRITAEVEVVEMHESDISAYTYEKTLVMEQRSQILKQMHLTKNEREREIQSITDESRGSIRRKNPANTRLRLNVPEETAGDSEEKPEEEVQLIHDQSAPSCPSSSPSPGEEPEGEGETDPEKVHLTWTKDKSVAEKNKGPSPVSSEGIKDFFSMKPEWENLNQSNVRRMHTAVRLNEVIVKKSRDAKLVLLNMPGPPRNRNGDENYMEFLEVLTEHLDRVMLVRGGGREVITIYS
WT yeast gro inh = growth inhibition of WT yeast, mitochondrial fusion screen; mitochondrial fusion phenotypic screen, WT strain; inhibition, % at 10 µM; AID 1362; hit rate 2.1% among 190,000; in the data active means inhibition above about 58%; tested in S. cerevisiae
Lmaj promast = Leishmania major promastigote growth inhibition. Leishmania major promastigotes, resazurin fluorescence viability. inhibition, % at 10 µM. AID 1063. hit rate 9% among 200,000; in the data active means inhibition above about 50%;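 further: promastigotes grown with compound for 44 hours at 28 °C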
KCC2 secondary = confirmation of human KCC2 transport modulators. shares compounds with Cl transport mod. HEK293-KCC2, thallium flux, FluoZin2 fluorescence; active compounds read high. normalised thallium flux (F/F0 slope) at 10 µM. hit rate 15% among 3,700. AID 1713;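 active means thallium flux slope above the same plate's solvent-only control mean plus 3 SD; inconclusive means the two replicate wells disagree; inactive means no significant difference from solvent-only control wells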
KCC2 bumet counter = thallium flux despite bumetanide block in KCC2 cells, secondary assay 3. normalized thallium flux at 10 µM. HEK293-KCC2 + bumetanide/ouabain, thallium flux FluoZin2; active compounds read high. shares compounds with Cl transport mod. AID 1714. hit rate 49% among 3,700;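 active means thallium entry rate above the same plate's blocked-transporter control wells by more than 3 SD; inconclusive means the two repeat wells disagree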;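 further: raw slope of fluorescence over initial fluorescence between 10 and 20 s after thallium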
KCC2 sec2 = confirmation of human KCC2 transport modulators; shares compounds with Cl transport mod; HEK293-KCC2, thallium flux FluoZin2 fluorescence; actives lie on both sides; F/F0 rise rate, 10–20 s post-thallium; normalized thallium flux at 10 µM; hit rate 23% among 3,700; AID 1715;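 active means thallium flux slope more than 3 SD above or below the plate's solvent-only control mean, mostly below; inconclusive means the two repeat wells disagreed; inactive means no significant shift from solvent-only controls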;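 further: raw slope with 0.1% DMSO as baseline and bumetanide as block control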
HEK counter1 = counter-screen for KCC2 modulators: effect in parental HEK293 cells; hit rate 46% among 3,700; thallium flux rate (normalised fluorescence) at 10 µM; thallium flux FluoZin2, ouabain; baseline-ratio fluorescence slope, 10–20 s after thallium; AID 1716; shares compounds with Cl transport mod;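 active means thallium flux rate significantly above the same plate's solvent-only control wells, beyond their mean plus 3 SD; inconclusive means the two replicate wells gave conflicting results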
KCC2 ouabain = confirmation of human KCC2 modulators with ouabain. shares compounds with Cl transport mod. HEK293-KCC2, thallium flux FluoZin2 fluorescence; bidirectional: low = inhibitor, high = activator. raw Tl+ flux slope (below DMSO = inhibition, above = activation) at 10 µM. hit rate 48% among 3,700;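 active means thallium flux slope beyond 3 SD from same-plate DMSO control mean in most replicates, usually higher, sometimes lower; inconclusive means repeat tests gave conflicting results; inactive means no significant difference from controls in most replicates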;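 further: slope of initial-normalized fluorescence between seconds 10 and 20 after thallium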
HEK counter2 = counter-screen for KCC2 modulators: effect in parental HEK293 cells. shares compounds with Cl transport mod. thallium flux FluoZin-2 fluorescence slope. thallium flux slope at 10 µM. hit rate 33% among 3,700. AID 1718;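 active means thallium flux slope above the same plate's solvent-control mean plus 3 SD in both duplicate wells; inconclusive means duplicate wells that disagreed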;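 further: run without ouabain in cells lacking the KCC2 cotransporter; slope of fluorescence scaled to its starting value between 10 and 20 s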
Starred values were filed as active, the others as inactive; i = inactive; ? = inconclusive; . = no result shown.

SMILES	INS promoter inh	ROMK primary	Insulin prom up	Cl transport mod	WT yeast gro inh	Lmaj promast	KCC2 secondary	KCC2 bumet counter	KCC2 sec2	HEK counter1	KCC2 ouabain	HEK counter2
Cc1ccc(S(=O)(=O)Nc2c3ccccc3nc(=O)n2-c2ccccc2)cc1	-46.7	.	.	.	-15.7	-0.3	.	.	.	.	.	.
Cc1ccc(NC(=S)N/N=C/c2ccc([N+](=O)[O-])s2)cc1	-293.1	0.739	0.41	14.8*	73.5	89.3*	0.0138*	0.0467*	0.0351	?	0.0411*	0.0197*
Cc1cc(C)cc(NC(=O)C(OC(=O)c2ccc([N+](=O)[O-])o2)c2ccccc2)c1 (stereo not given)	-40.0	-0.314	-0.09	-0.38	53.2	2.2	.	.	.	.	.	.
COc1cc(/C=C2/C(=O)c3cccc([N+](=O)[O-])c3C2=O)c(Br)cc1O	-3.6	.	0.37	-4.67*	2.1	99.7*	0.0106	0.00779	0.0331	0.00652	0.0185	0.0101
N#Cc1c(-c2ccccc2)nc(SCc2nc(N)nc(N3CCCCC3)n2)[nH]c1=O	i	.	-0.13	-2.75*	-10.5	-4.0	?	0.00458	0.0248*	0.00588*	0.0124*	?
O=C(COc1ccc(F)cc1)NCC1CCCO1 (stereo not given)	-118.8	0.828	-0.38	-0.114	-7.6	1.2	.	.	.	.	.	.
CCOC(=O)C1=C(C)Nc2nnnn2C1c1cccc(OC)c1OC (stereo not given)	22.2	-0.845	.	-0.371	-19.7	5.3	.	.	.	.	.	.
O=C(CSc1nc2cc(Cl)ccc2s1)Nc1cccc(S(=O)(=O)N2CCOCC2)c1	-64.7	0.0151	-0.14	3.1*	4.2	22.1	0.0106	0.0149*	0.0363	?	0.0263*	?
CCOc1ccc(-c2noc(-c3cccnc3)n2)cc1OCC	.	-0.541	-0.17	0.102	.	.	.	.	.	.	.	.
O=C(NC(=S)N1CCN(C/C=C/c2ccccc2)CC1)c1c(F)cccc1F	-7.4	-0.392	0.22	6.81*	3.1	-2.0	0.0178*	0.0418*	0.0302	0.0155*	?	?
CCCC1=C(C(=O)OCC)C(c2ccncc2)n2ncnc2N1 (stereo not given)	20.8	0.00392	0.04	.	-11.0	6.6	.	.	.	.	.	.
O=C(CCNC(=O)Cn1ccc2ccccc2c1=O)NCCN1CCN(c2cccc(Cl)c2)CC1	.	.	-0.35	4.62*	0.4	-5.6	0.00589	0.00417	0.0301	0.00766	0.0188	0.0105
CCCNC(=O)c1ccc(Cl)cc1Cl	.	.	0.03	-0.0641	.	.	.	.	.	.	.	.
O=[N+]([O-])c1cccc(/C=N/n2c(COc3ccccc3)n[nH]c2=S)c1	-11.1	-0.621	-0.19	59.1*	4.5	-4.7	0.0113	0.15*	0.0311	0.0193*	0.0589*	0.0122*
NC(=O)c1ccc(NC(=O)Cc2csc(-c3ccccc3)n2)cc1	50.0	0.633	.	-0.869	-10.4	-0.9	.	.	.	.	.	.
Fc1ccc(Nc2nc(Oc3ccccc3F)nc(N3CCCC3)n2)cc1	15.6	1.7	0.58	.	8.0	43.5	0.00728	0.00635	0.0291	0.00699	0.0197	0.00968
Cc1ccc(CN(Cc2ccco2)C(=S)NCC(=O)NC2CC2)cc1	25.0	-0.00121	-0.26	1.21	5.2	-2.4	.	.	.	.	.	.
O=C(NCc1ccccc1C(F)(F)F)C1CC(c2cccc(F)c2)=NO1 (stereo not given)	.	.	-0.05	-2.66*	.	.	0.00737	0.00456	0.0272	0.00687	0.0181	0.00894
O=C(Nc1ccccc1C(=O)N/N=C/c1ccco1)c1ccc(Cl)cc1	0.0	.	-0.48	10.8*	44.4	8.4	0.00747	0.0369*	0.0343	0.0145*	0.0285*	0.0153*
Cc1cccc(NC(=O)Nc2ccc(C)c(C)c2)n1	-120.7	0.263	.	5.69*	-9.5	-1.0	0.00922	0.00541	0.0377	0.00739	0.0206	0.0106
CCOC(=O)c1c(-c2ccccc2)csc1NC(=O)/C(C#N)=C/c1ccc(O)c(OC)c1	.	.	1.34	5.25*	12.6	2.8	0.00681	0.0113*	0.0278	0.00948*	0.0198	0.0104
Cc1cccc(C)c1NC(=O)NN1C(C)CCCC1C (stereo not given)	-44.4	-0.42	-0.44	0.467	11.5	0.7	.	.	.	.	.	.
C=CCNC(=S)N/N=C/c1ccc(C)cc1C	.	-0.16	1.38	5.19*	41.4	4.4	0.0121	0.041*	0.0351	0.0176*	?	?
COC(=O)c1sccc1NC(=S)N1CCC(C)CC1	-4.2	-0.241	0.14	.	9.8	-2.0	0.00809	0.0049	0.0267	0.0074	0.0182	0.00959
COc1ccc(Cl)cc1C(=O)NNC(=O)C1COc2ccccc2O1 (stereo not given)	0.0	0.551	-0.36	39*	-0.9	-1.1	0.00989	0.0535*	0.0331	0.0166*	0.043*	0.0116*
SMILES	INS promoter inh	ROMK primary	Insulin prom up	Cl transport mod	WT yeast gro inh	Lmaj promast	KCC2 secondary	KCC2 bumet counter	KCC2 sec2	HEK counter1	KCC2 ouabain	HEK counter2
Cc1ccccc1NC(=O)c1cn(-c2ccccc2)nc1-c1ccccc1	.	-0.0629	0.07	1.34	16.6	11.3	.	.	.	.	.	.
CCCCCC(=O)NNC(=S)NC(=O)c1ccc([N+](=O)[O-])cc1	7.1	0.292	-0.27	13.1*	61.5*	-3.9	0.00741	0.027*	0.0354	0.0197*	0.0326*	0.0198*
Nc1ccc2c(c1)ncn2CCCn1cnc2cc(N)ccc21	46.7	-1.08	-0.25	.	-2.7	4.8	0.00754	0.00458	?	0.00754	0.0185	0.0106
COc1cc(C(=O)NC(=S)N(C)Cc2ccccc2)cc(OC)c1OC	-5.3	-0.664	-0.19	10.9*	7.9	-10.7	0.0184*	0.0508*	0.0312	0.0168*	0.0334*	0.0122*
CCN=c1scc(-c2ccc(F)cc2)n1/N=C/c1ccccn1	66.7	0.463	0.63	-5.7*	48.1	24.6	0.00515	0.00442	0.0229*	?	0.0136*	0.0111
O=C(NCCN1C(=O)C2C3C=CC(C3)C2C1=O)Nc1ccccc1O (stereo not given)	.	.	-0.85	-0.911	-3.7	-3.6	0.00879	?	0.0314	0.00813	0.0213	0.0113
CCOC(=O)c1cc2c(nc1NC(=S)Nc1ccccc1)CC(C)(C)OC2	.	.	-0.08	-2.98	-8.1	-6.7	.	.	.	.	.	.
Cc1c(C(=O)NCc2ccccn2)oc2ccc(S(=O)(=O)N3CCOCC3)cc12	-28.1	0.224	0.34	5.2*	4.0	-7.0	0.00524	?	?	0.00787	0.0194	0.0109
Cc1ccc2c(Cl)cc(Cl)c(OCC(=O)Nc3ccc(C)c(S(=O)(=O)N(C)C)c3)c2n1	.	.	0.03	4.59*	5.8	68.4*	0.00992	0.0168*	0.0335	0.0157*	0.0244*	0.0121
Cc1cc(C)c[n+](C[n+]2cc(C)cc(C)c2)c1	.	0.705	-0.57	-0.0901	-1.1	-4.4	.	.	.	.	.	.
CC(C)NC(=O)c1onc(CSc2ccccc2F)c1C(=O)O	2.7	.	-0.71	0.674	16.3	-9.4	.	.	.	.	.	.
